Screens: PubChem BioAssay, National Center for Advancing Translational Sciences (NCATS)
Hits are enriched below; roughly 9.9% of the tested compounds scored in any of these assays.
Tau fibril ThT = qHTS for Inhibitors of Tau Fibril Formation, Thioflavin T Binding. Microtubule-associated protein tau (Homo sapiens), P10636. recombinant tau K18 P301L, heparin-induced fibrillization, ThT fluorescence. Potency, µM (titrated, usually from 57.4 µM), inactives show at the highest dose activity, negative = inhibition, most hits filed as inhibitors. 270,000 compounds, 2.1% hits. AID 1460, 2008; active = well fitted curve in the direction sought with a large enough effect; inconclusive = small, poorly fitted or top-dose-only effect, or another doubt; inactive = no such curve, though single readings can be large; an effect the other way counts as inactive or inconclusive; note: nearly all actives have a fitted effect of over 55% in size
Target sequence (P10636 561-689 P618L limits assumed): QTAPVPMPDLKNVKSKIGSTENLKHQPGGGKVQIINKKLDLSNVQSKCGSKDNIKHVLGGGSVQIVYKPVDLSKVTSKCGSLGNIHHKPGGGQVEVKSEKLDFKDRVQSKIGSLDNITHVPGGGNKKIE
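Fibril formation assay: tau K18 P301L at 15 uM with trace Alexa 594 label, heparin inducer 20 uM, pH 7 sodium acetate buffer, 37 C for 6 hr; endpoint ThT signal.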
ALDH1A1 block = qHTS Assay for Inhibitors of Aldehyde Dehydrogenase 1 (ALDH1A1). Aldehyde dehydrogenase 1A1 (Homo sapiens), P00352. Purified ALDH1A1, NADH fluorescence, propionaldehyde substrate. Potency, µM (top dose mostly 75.3 µM), for the others: top-dose activity, negative = inhibition, hits mostly inhibitors. 220,000 compounds, 7.3% hits;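 note: plate controls were no enzyme wells and a reference inhibitor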
Tau FP inhib = qHTS for Inhibitors of Tau Fibril Formation, Fluorescence Polarization | Microtubule-associated protein tau (Homo sapiens), P10636 | K18 P301L tau heparin fibrillization, Alexa594 FP, 6 h | Potency, µM (series often up to 57.7 µM), for inactives: at the top dose activity, negative = inhibition, usual class: inhibitors | 280,000 compounds, 0.39% hits; active = well fitted curve in the direction sought with a large enough effect; inconclusive = small, poorly fitted or top-dose-only effect, or another doubt; inactive = no such curve, though single readings can be large; an effect the other way counts as inactive or inconclusive; note: nearly all actives have a fitted effect of over 55% in size
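Human tau K18 […] P301L fragment, 15 uM unlabeled plus 0.24 uM Alexa 594-labeled tau (final), with compound and 20 uM heparin in 100 mM sodium acetate pH 7; 6 hr at 37 C, then Alexa 594 FP read.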
HPGD inh = qHTS Assay for Inhibitors of HPGD (15-Hydroxyprostaglandin Dehydrogenase); purified HPGD, NADH fluorescence kinetic, PGE2 substrate; 150,000 compounds, 4.3% hits; 15-hydroxyprostaglandin dehydrogenase [NAD(+)] (Homo sapiens), P15428; Potency, µM, for the others: at the top dose activity change, negative = inhibition, most hits filed as inhibitors; AID 894, 2007
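NADH formation kinetics: reaction with 30 uM PGE2 and 1 mM NAD+ (final), 20 nM enzyme, Tris-HCl pH 8 with Tween 20, after 15 min compound preincubation at room temperature. Fluorescence change, last versus first of five reads.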
KDM4E inh = qHTS Assay for Inhibitors of Human Jumonji Domain Containing 2E (JMJD2E); Lysine-specific demethylase 4E (Homo sapiens), B2RXH2; AID 2147, 2009; Potency, µM (top dose mostly 57.1 µM), for the others: at the top dose activity change, negative = inhibition, usual class: inhibitors; 230,000 compounds, 1.6% hits; JMJD2E catalytic domain, FDH-coupled NADH fluorescence (FDH is formaldehyde dehydrogenase);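 note: 0% = wells with enzyme and -100% = buffer wells without enzyme; nearly all actives have a fitted effect of over 50% in size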
Target sequence (B2RXH2 1-337 limits assumed): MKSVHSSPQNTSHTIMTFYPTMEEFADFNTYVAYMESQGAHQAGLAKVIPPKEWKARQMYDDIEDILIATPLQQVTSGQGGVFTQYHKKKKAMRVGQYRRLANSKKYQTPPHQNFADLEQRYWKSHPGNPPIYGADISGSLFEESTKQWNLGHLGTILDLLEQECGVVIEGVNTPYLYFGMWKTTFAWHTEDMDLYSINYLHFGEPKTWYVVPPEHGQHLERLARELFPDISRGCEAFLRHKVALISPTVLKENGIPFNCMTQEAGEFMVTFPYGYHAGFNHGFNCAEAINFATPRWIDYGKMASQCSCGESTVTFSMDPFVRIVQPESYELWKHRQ
Tau fluor counter = Counterscreen qHTS for Inhibitors of Tau Fibril Formation, Fluorescence Polarization; Potency, µM (highest dose often 57.7 µM), without a hit: top-dose activity change, negative = decrease; tau K18 P301L Alexa594 fluorescence, heparin fibrillization; AID 1463, 2008; 280,000 compounds, 0.93% hits; active = well fitted curve in the direction sought with a large enough effect; inconclusive = small, poorly fitted or top-dose-only effect, or another doubt; inactive = no such curve, though single readings can be large; an effect the other way counts as inactive or inconclusive; note: nearly all actives have a fitted effect of over 55% in size
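Human tau K18 P301L (15 uM unlabeled, 0.24 uM Alexa 594-labeled) in 100 mM sodium acetate pH 7 with 20 uM heparin, 6 hr at 37 C. ThT 30 uM added, 1 hr ambient; Alexa 594 FP and total fluorescence read at 555/632 nm.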
* = called active by the depositor; ? = inconclusive; · = no result given; ! = not active in a repeat; [ ] = remark or other dose. Unless noted, calls come from the whole dose curve; as a rule, active = well fitted inhibition curve with a large enough effect (not every such curve was filed as active); inconclusive = small, poorly fitted or top-dose-only effect, or another doubt; inactive = no such curve, though single readings can be large or run the other way. Unless noted, % is set by controls: 0 for no effect and ±100 for the full control effect; potency is the fitted concentration of half-maximal effect.

SMILES	Tau fibril ThT	ALDH1A1 block	Tau FP inhib	HPGD inh	KDM4E inh	Tau fluor counter
Oc1ccc(/C=N/NC(=S)N2CCOCC2)cc1	?	14µM*	1%	·	?	-20%
COc1ccc(NC(=O)Cn2ncc(Cl)c(Cl)c2=O)cc1S(=O)(=O)N1CCOCC1	?	11µM*	?	-4%	-17%	-7%
CCN(CC)CC(=O)Nc1c(C)cc(C(C)(C)C)cc1C	-2%	0%	0%	25µM*	2%	9%
O=C(OCc1nnc(-c2ccccc2)o1)c1ccc2c(c1)OCO2	-17%	-2%	3%	7.1µM*	?	-9%
COc1cc(/C=C/C(=O)c2ccc(NS(=O)(=O)c3ccc(C)cc3)cc2)cc(OC)c1O	11µM*	22µM*	15%	-17%	?	14µM*[quencher]
CC1(c2cnc(Nc3ccccc3)s2)CCC(=O)O1 (stereo not given)	-9%	18µM*	7%	-15%	0%	-8%
COc1ccc2c(c1)c(C(=O)N1CCN(C)CC1)c(C)n2-c1ccccc1	2%	14µM*	-4%	?	?	0%
CC(N)CN (stereo not given)	·	?	·	-10%	·	·
O=C(CSC1CCCCC1)Nc1ccccc1Br	-7%	1%	4%	18µM*	6%	-1%
O=C(NCCc1ccccc1F)C1CCCN1S(=O)(=O)c1ccc2ccccc2c1 (stereo not given)	1%	2%	-3%	16µM*	-6%	1%
Cc1ccc(NC(=O)C(C)Sc2nnc(-c3cccnc3)n2-c2ccccc2)cc1 (stereo not given)	-8%	-10%	-3%	14µM*	-2%	-7%
CCCOC(=O)c1c(-c2ccc(C)cc2C)csc1NC(=O)C1C2CCC(O2)C1C(=O)O (stereo not given)	-16%	?	-3%	22µM*	-4%	8%
CC/S(=N\S(=O)(=O)c1ccc(C)cc1)c1ccccc1 (stereo not given)	-2%	-9%	1%	·	-4%	-10%
CCCOc1ccc(-c2nn(-c3ccccc3)cc2C2NC(=O)NC(C)=C2C(=O)OC)cc1C (stereo not given)	-11%	·	?	·	·	-25%
CO[C@@H]1/C=C\O[C@@]2(C)Oc3c(C)c(O)c4c(c3C2=O)C(=N[C@H]2CC[C@H](O)O[C@@H]2C)C=C(NC(=O)/C(C)=C\C(=O)[C@@H]2C[C@@H]2[C@@H](O)[C@H](C)[C@@H](O)[C@H](C)[C@H](OC(C)=O)[C@@H]1C)C4=O	·	-13%[13.5 µM]	·	-29%	·	·
CCc1cccc2c(C(=O)COC(=O)/C=C/c3ccc(O)c(OC)c3)c[nH]c12	?	-7%	-9%	?	?	16µM*[quencher]
Cc1ccc(Oc2nc3c(c(=O)n(Cc4ccccc4)c(=O)n3C)n2C)cc1C	-13%	·	-3%	·	·	-11%
C=CCn1c(CNC(=O)c2ccco2)nnc1SCC(=O)N1c2ccccc2Sc2ccccc21	-20%	0.56µM*	8%	-10%	-7%	-14%
CC(=O)c1cccc(NC(=O)COc2ccccc2)c1	-10%	12%	?	-9%	13%	-9%
CC(=O)Nc1ccc(S(=O)(=O)Nc2nccc(/C=C/c3ccc(Cl)cc3)n2)cc1	?	?	?	?	-1%	-22%
N#C/C(=C/c1ccc(N2CCCC2)c([N+](=O)[O-])c1)c1nc2ccccc2[nH]1	2.5µM*	?	-13%	-17%	3%	?
Cc1cc(/C=C2/NC(=O)N(c3ccccc3)C2=O)c(C)n1-c1cccnc1	?	4.5µM*	-1%	-18%	20µM*	-17%
CC(Oc1ccc(F)cc1)C(=O)NCC1(N(C)C)CCCCC1 (stereo not given)	6%	·	-1%	·	·	-2%
O=C(COc1ccccc1)NNC(=S)NC(=O)c1ccccc1	-16%	22µM*	-6%	·	-8%	-6%
O=C(COC(=O)c1c[nH]c(=O)[nH]c1=O)Nc1ccccc1F	3%	28µM*	3%	·	-22%	4%
SMILES	Tau fibril ThT	ALDH1A1 block	Tau FP inhib	HPGD inh	KDM4E inh	Tau fluor counter
O=C(OC(C(=O)NCc1cccs1)c1ccccc1F)c1ccco1 (stereo not given)	-10%	?	-8%	1%	8%	-15%
O=C1CC(C(=O)Nc2ccc(Cl)cc2[N+](=O)[O-])C2(CCCCC2)O1 (stereo not given)	-6%	2%	2%	-4%	13%	-18%
O=C(COc1cccnc1[N+](=O)[O-])c1c[nH]c2ccccc12	?	?	12%	·	-3%	?
O=c1c(O)c(-c2ccccc2)oc2cc(O)cc(O)c12	?	-2%	-6%	-28%	-21%	?
CCOC(=O)CCN(c1ccccc1)S(=O)(=O)c1ccc2[nH]c(=O)ccc2c1	1%	·	0%	·	·	-1%
O=C(N/N=C/c1ccc(OCC(=O)N2CCCCC2)cc1)c1ccccc1	?	18µM*	-10%	14µM*	-8%	-8%
COc1ccccc1CCNC(=O)c1ccc(-c2nc(CSc3ccc(C)cc3)c(C)o2)cc1	-9%	·	5%	·	·	-7%
COCCNC(=O)Cc1ccc(Br)cc1	20%	-8%	-1%	-30%	?	12%
Cc1ccc(N=Nc2c(N)[nH]n3c(=O)cc(C)nc23)cc1	4µM*	-1%	?	-7%	-15%	-20%
CC(C)NC(=O)C1CCN(C(=O)c2cc3sccc3n2Cc2ccc(F)cc2)CC1	-19%	13µM*	4%	0%	2%	-7%
O=C(C1CCC1)N1CCc2cc(S(=O)(=O)NCc3ccc(F)cc3)ccc21	-10%	·	-11%	·	·	-9%
CC(C)CC(=O)NCc1ccc(F)cc1	0%	-5%	4%	16µM*	1%	4%
O=c1c(N2CCN(c3cccc(C(F)(F)F)c3)CC2)csc2ccc(Cl)cc12	16µM*	·	4%	·	·	-19%
CC(=O)c1cccc(-n2c(CCC(=O)O)ccc2-c2cccs2)c1	?	7.9µM*	-6%	-9%	-13%	-5%
CCN1/C(=C/c2cc[n+](CCCS(=O)(=O)[O-])c3ccccc23)Sc2ccccc21	?	?	-7%	·	-12%	8%
COc1ccc(CCNC(=S)Nc2ccccc2C)cc1	-8%	4%	-1%	-2%	0%	-7%
